Over roughly 2,900 compounds, “NF-kB SEAP reporter activity, fold change vs agonist alone” has its median near 0.99; the highest 2% begin near 2.6. The sample as a whole holds a higher share of the highest values than the screen did.
How the values were obtained:
RAW-Dual [1] = experiment: NF-kB SEAP reporter activity, fold change vs agonist alone; higher = enhanced NF-kB activity; settings: library stock concentration (final ~1000-fold dilution): 10 mM, cytotoxicity flag (confluency mask): not cytotoxic
How it was run: (§1)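 RAW-Dual macrophages were seeded in DMEM at 50,000 cells/well in 384-well plates, given 50 nL of library stock by pin tool, and given a PRR agonist 1 h later. Plates were held at 37 °C, 5% CO2 for 20 hours, after which supernatant was read for IRF by QuantiLuc luminescence and for NF-κB by QuantiBlue absorbance at 620 nm. Reporter activity is expressed as fold change over wells that received agonist alone. A well was called cytotoxic when IncuCyte confluency fell below 70% of agonist controls in both mask sets.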

RAW-Dual [2] = experiment: NF-kB SEAP reporter activity, fold change vs agonist alone; cytotoxicity flag (confluency mask): not cytotoxic; higher = enhanced NF-kB activity
How it was run: as §1

[3] = agonist: ODN 1826 (TLR9) 0.5 ug/mL
[4] = agonist: Pam2CSK4 (TLR2/6) 0.1 ug/mL
[5] = agonist: Pam3CSK4 (TLR2/1) 0.1 ug/mL

Cc1noc(C)c1-c1cnc2c(-c3ccc(C(=O)O)cc3)cn(C(C)c3ccccn3)c2c1 (stereo unspecified)
NF-kB SEAP reporter activity (RAW-Dual [1]; agonist: Imiquimod (TLR7) […]): 1.59
NF-kB SEAP reporter activity (RAW-Dual [1]; agonist: MPLA (TLR4) […]): 2.29

Cc1noc(C)c1-c1ccc2[nH]c(=O)n3c2c1OCC3c1ccccn1 (stereo unspecified)
NF-kB SEAP reporter activity (RAW-Dual [1]; agonist: Imiquimod (TLR7) […]): 1.5
NF-kB SEAP reporter activity (RAW-Dual [1]; agonist: MPLA (TLR4) […]): 2.28

Cc1noc(C)c1-c1ccc2[nH]c(=O)n3c2c1OCC3c1ccccn1 (stereo unspecified) (library stock concentration (final ~1000-fold dilution): 10 mM)
NF-kB SEAP reporter activity (RAW-Dual [2]; agonist: LPS (TLR4) 0.1 ug/mL): 1.61
NF-kB SEAP reporter activity (RAW-Dual [2]; [3]): 1.67
NF-kB SEAP reporter activity (RAW-Dual [2]; [4]): 0.501
NF-kB SEAP reporter activity (RAW-Dual [2]; [5]): 1.34

Cc1noc(C)c1-c1cnc2c(-c3ccc(C(=O)O)cc3)cn(C(C)c3ccccn3)c2c1 (stereo unspecified) (library stock concentration (final ~1000-fold dilution): 10 mM)
NF-kB SEAP reporter activity (RAW-Dual [2]; agonist: LPS (TLR4) 0.1 ug/mL): 2.32
NF-kB SEAP reporter activity (RAW-Dual [2]; [3]): 1.73
NF-kB SEAP reporter activity (RAW-Dual [2]; [4]): 0.767
NF-kB SEAP reporter activity (RAW-Dual [2]; [5]): 2.09

C=CC(=O)N1CCC(C2CCNc3c(C(N)=O)c(-c4ccc(Oc5ccccc5)cc4)nn32)CC1 (stereo unspecified) (library stock concentration (final ~1000-fold dilution): 10 mM)
NF-kB SEAP reporter activity (RAW-Dual [2]; agonist: LPS (TLR4) 0.1 ug/mL): 0.708
NF-kB SEAP reporter activity (RAW-Dual [2]; [3]): 0.413
NF-kB SEAP reporter activity (RAW-Dual [2]; [4]): 0.25
NF-kB SEAP reporter activity (RAW-Dual [2]; [5]): 0.279

C=CC(=O)N1CCC(C2CCNc3c(C(N)=O)c(-c4ccc(Oc5ccccc5)cc4)nn32)CC1 (stereo unspecified)
NF-kB SEAP reporter activity (RAW-Dual [1]; agonist: Imiquimod (TLR7) […]): 0.477
NF-kB SEAP reporter activity (RAW-Dual [1]; agonist: MPLA (TLR4) […]): 0.541

Cn1c(=O)cc(C(=O)Nc2ccc3c(c2)OCCO3)c2ccccc21 (library stock concentration (final ~1000-fold dilution): 10 mM)
NF-kB SEAP reporter activity (RAW-Dual [2]; agonist: LPS (TLR4) 0.1 ug/mL): 0.989
NF-kB SEAP reporter activity (RAW-Dual [2]; [3]): 1.02
NF-kB SEAP reporter activity (RAW-Dual [2]; [4]): 0.995
NF-kB SEAP reporter activity (RAW-Dual [2]; [5]): 1.07

Cn1c(=O)cc(C(=O)Nc2ccc3c(c2)OCCO3)c2ccccc21
NF-kB SEAP reporter activity (RAW-Dual [1]; agonist: Imiquimod (TLR7) […]): 0.997
NF-kB SEAP reporter activity (RAW-Dual [1]; agonist: MPLA (TLR4) […]): 0.999

CC#CCn1c(N2CCCC(N)C2)nc2c1c(=O)n(Cc1nc(C)c3ccccc3n1)c(=O)n2C (stereo unspecified)
NF-kB SEAP reporter activity (RAW-Dual [1]; agonist: Imiquimod (TLR7) […]): 0.851
NF-kB SEAP reporter activity (RAW-Dual [1]; agonist: MPLA (TLR4) […]): 1

CC#CCn1c(N2CCCC(N)C2)nc2c1c(=O)n(Cc1nc(C)c3ccccc3n1)c(=O)n2C (stereo unspecified) (library stock concentration (final ~1000-fold dilution): 10 mM)
NF-kB SEAP reporter activity (RAW-Dual [2]; agonist: LPS (TLR4) 0.1 ug/mL): 1.31
NF-kB SEAP reporter activity (RAW-Dual [2]; [3]): 0.823
NF-kB SEAP reporter activity (RAW-Dual [2]; [4]): 1.05
NF-kB SEAP reporter activity (RAW-Dual [2]; [5]): 1.17

O=c1ccoc2cc(O)ccc12
NF-kB SEAP reporter activity (RAW-Dual [1]; agonist: Imiquimod (TLR7) […]): 1.18
NF-kB SEAP reporter activity (RAW-Dual [1]; agonist: MPLA (TLR4) […]): 1.15

O=c1ccoc2cc(O)ccc12 (library stock concentration (final ~1000-fold dilution): 10 mM)
NF-kB SEAP reporter activity (RAW-Dual [2]; agonist: LPS (TLR4) 0.1 ug/mL): 1.85
NF-kB SEAP reporter activity (RAW-Dual [2]; [3]): 1.15
NF-kB SEAP reporter activity (RAW-Dual [2]; [4]): 1.04
NF-kB SEAP reporter activity (RAW-Dual [2]; [5]): 0.865

CS(=O)(=O)CCNCc1ccc(-c2ccc3ncnc(Nc4ccc(OCc5cccc(F)c5)c(Cl)c4)c3c2)o1
NF-kB SEAP reporter activity (RAW-Dual [1]; agonist: Imiquimod (TLR7) […]): 2.12
NF-kB SEAP reporter activity (RAW-Dual [1]; agonist: MPLA (TLR4) […]): 2

CS(=O)(=O)CCNCc1ccc(-c2ccc3ncnc(Nc4ccc(OCc5cccc(F)c5)c(Cl)c4)c3c2)o1.Cc1ccc(S(=O)(=O)O)cc1.Cc1ccc(S(=O)(=O)O)cc1
NF-kB SEAP reporter activity (RAW-Dual [1]; agonist: Imiquimod (TLR7) […]): 1.68
NF-kB SEAP reporter activity (RAW-Dual [1]; agonist: MPLA (TLR4) […]): 1.56

C=CC(=O)Nc1ccc2ncnc(Nc3ccc(OCc4cccc(F)c4)c(Cl)c3)c2c1.Cc1ccc(S(=O)(=O)O)cc1 (library stock concentration (final ~1000-fold dilution): 10 mM)
NF-kB SEAP reporter activity (RAW-Dual [2]; agonist: LPS (TLR4) 0.1 ug/mL): 0.275
NF-kB SEAP reporter activity (RAW-Dual [2]; [3]): 0.575
NF-kB SEAP reporter activity (RAW-Dual [2]; [4]): 0.254
NF-kB SEAP reporter activity (RAW-Dual [2]; [5]): 0.377

C=CC(=O)Nc1ccc2ncnc(Nc3ccc(OCc4cccc(F)c4)c(Cl)c3)c2c1.Cc1ccc(S(=O)(=O)O)cc1
NF-kB SEAP reporter activity (RAW-Dual [1]; agonist: Imiquimod (TLR7) […]): 0.818
NF-kB SEAP reporter activity (RAW-Dual [1]; agonist: MPLA (TLR4) […]): 0.445

CC1COC(Nc2ccc3ncnc(Nc4ccc(OCc5nccs5)c(Cl)c4)c3c2)=N1 (stereo unspecified)
NF-kB SEAP reporter activity (RAW-Dual [1]; agonist: Imiquimod (TLR7) […]): 1.28
NF-kB SEAP reporter activity (RAW-Dual [1]; agonist: MPLA (TLR4) […]): 1.03

CC1COC(Nc2ccc3ncnc(Nc4ccc(OCc5nccs5)c(Cl)c4)c3c2)=N1 (stereo unspecified) (library stock concentration (final ~1000-fold dilution): 10 mM)
NF-kB SEAP reporter activity (RAW-Dual [2]; agonist: LPS (TLR4) 0.1 ug/mL): 0.991
NF-kB SEAP reporter activity (RAW-Dual [2]; [3]): 0.507
NF-kB SEAP reporter activity (RAW-Dual [2]; [4]): 0.602
NF-kB SEAP reporter activity (RAW-Dual [2]; [5]): 0.911

Cc1cc(Nc2ncnc3ccc(-c4ccc(CNCCS(C)(=O)=O)o4)cc23)ccc1Oc1ccn2ncnc2c1
NF-kB SEAP reporter activity (RAW-Dual [1]; agonist: Imiquimod (TLR7) […]): 1.08
NF-kB SEAP reporter activity (RAW-Dual [1]; agonist: MPLA (TLR4) […]): 1.53

CS(=O)(=O)CCNCc1ccc(-c2ccc3ncnc(Nc4ccc(OCc5cccc(F)c5)c(Cl)c4)c3c2)o1.Cc1ccc(S(=O)(=O)O)cc1.Cc1ccc(S(=O)(=O)O)cc1 (library stock concentration (final ~1000-fold dilution): 10 mM)
NF-kB SEAP reporter activity (RAW-Dual [2]; agonist: LPS (TLR4) 0.1 ug/mL): 4.16
NF-kB SEAP reporter activity (RAW-Dual [2]; [3]): 0.272
NF-kB SEAP reporter activity (RAW-Dual [2]; [4]): 0.851
NF-kB SEAP reporter activity (RAW-Dual [2]; [5]): 1.14

Cc1cc(Nc2ncnc3ccc(-c4ccc(CNCCS(C)(=O)=O)o4)cc23)ccc1Oc1ccn2ncnc2c1 (library stock concentration (final ~1000-fold dilution): 10 mM)
NF-kB SEAP reporter activity (RAW-Dual [2]; agonist: LPS (TLR4) 0.1 ug/mL): 2.19
NF-kB SEAP reporter activity (RAW-Dual [2]; [3]): 0.229
NF-kB SEAP reporter activity (RAW-Dual [2]; [4]): 0.997
NF-kB SEAP reporter activity (RAW-Dual [2]; [5]): 0.811

CS(=O)(=O)CCNCc1ccc(-c2ccc3ncnc(Nc4ccc(OCc5cccc(F)c5)c(Cl)c4)c3c2)o1.Cc1ccc(S(=O)(=O)O)cc1.Cc1ccc(S(=O)(=O)O)cc1.O (library stock concentration (final ~1000-fold dilution): 10 mM)
NF-kB SEAP reporter activity (RAW-Dual [2]; agonist: LPS (TLR4) 0.1 ug/mL): 1.96
NF-kB SEAP reporter activity (RAW-Dual [2]; [3]): 0.24
NF-kB SEAP reporter activity (RAW-Dual [2]; [4]): 0.755
NF-kB SEAP reporter activity (RAW-Dual [2]; [5]): 0.786

CS(=O)(=O)CCNCc1ccc(-c2ccc3ncnc(Nc4ccc(OCc5cccc(F)c5)c(Cl)c4)c3c2)o1.Cc1ccc(S(=O)(=O)O)cc1.Cc1ccc(S(=O)(=O)O)cc1.O
NF-kB SEAP reporter activity (RAW-Dual [1]; agonist: MPLA (TLR4) […]): 1.99

CS(=O)(=O)CCNCc1ccc(-c2ccc3ncnc(Nc4ccc(OCc5cccc(F)c5)c(Cl)c4)c3c2)o1 (library stock concentration (final ~1000-fold dilution): 10 mM)
NF-kB SEAP reporter activity (RAW-Dual [2]; agonist: LPS (TLR4) 0.1 ug/mL): 2.56
NF-kB SEAP reporter activity (RAW-Dual [2]; [3]): 0.324
NF-kB SEAP reporter activity (RAW-Dual [2]; [4]): 0.657
NF-kB SEAP reporter activity (RAW-Dual [2]; [5]): 1.19
